Test results published in the supplement of paper PMC11732987, “Enantioselective OTUD7B fragment discovery through chemoproteomics screening and high-throughput optimisation” (Communications Chemistry, 2025).

Key:
Experiment in all cases: log2 ratio of Biotin-Ahx-Ub-VS probe labelling (fragment/DMSO); higher = less target engagement (more negative = stronger competition), active = hit call of the paper (q ≤ 0.05, log2 ratio ≤ -1)
Settings in all cases: compound concentration: 200 uM; treatment time: 3 h
USP19 = target: T1, USP19 (UniProt O94966)
T1 sequence (whole entry): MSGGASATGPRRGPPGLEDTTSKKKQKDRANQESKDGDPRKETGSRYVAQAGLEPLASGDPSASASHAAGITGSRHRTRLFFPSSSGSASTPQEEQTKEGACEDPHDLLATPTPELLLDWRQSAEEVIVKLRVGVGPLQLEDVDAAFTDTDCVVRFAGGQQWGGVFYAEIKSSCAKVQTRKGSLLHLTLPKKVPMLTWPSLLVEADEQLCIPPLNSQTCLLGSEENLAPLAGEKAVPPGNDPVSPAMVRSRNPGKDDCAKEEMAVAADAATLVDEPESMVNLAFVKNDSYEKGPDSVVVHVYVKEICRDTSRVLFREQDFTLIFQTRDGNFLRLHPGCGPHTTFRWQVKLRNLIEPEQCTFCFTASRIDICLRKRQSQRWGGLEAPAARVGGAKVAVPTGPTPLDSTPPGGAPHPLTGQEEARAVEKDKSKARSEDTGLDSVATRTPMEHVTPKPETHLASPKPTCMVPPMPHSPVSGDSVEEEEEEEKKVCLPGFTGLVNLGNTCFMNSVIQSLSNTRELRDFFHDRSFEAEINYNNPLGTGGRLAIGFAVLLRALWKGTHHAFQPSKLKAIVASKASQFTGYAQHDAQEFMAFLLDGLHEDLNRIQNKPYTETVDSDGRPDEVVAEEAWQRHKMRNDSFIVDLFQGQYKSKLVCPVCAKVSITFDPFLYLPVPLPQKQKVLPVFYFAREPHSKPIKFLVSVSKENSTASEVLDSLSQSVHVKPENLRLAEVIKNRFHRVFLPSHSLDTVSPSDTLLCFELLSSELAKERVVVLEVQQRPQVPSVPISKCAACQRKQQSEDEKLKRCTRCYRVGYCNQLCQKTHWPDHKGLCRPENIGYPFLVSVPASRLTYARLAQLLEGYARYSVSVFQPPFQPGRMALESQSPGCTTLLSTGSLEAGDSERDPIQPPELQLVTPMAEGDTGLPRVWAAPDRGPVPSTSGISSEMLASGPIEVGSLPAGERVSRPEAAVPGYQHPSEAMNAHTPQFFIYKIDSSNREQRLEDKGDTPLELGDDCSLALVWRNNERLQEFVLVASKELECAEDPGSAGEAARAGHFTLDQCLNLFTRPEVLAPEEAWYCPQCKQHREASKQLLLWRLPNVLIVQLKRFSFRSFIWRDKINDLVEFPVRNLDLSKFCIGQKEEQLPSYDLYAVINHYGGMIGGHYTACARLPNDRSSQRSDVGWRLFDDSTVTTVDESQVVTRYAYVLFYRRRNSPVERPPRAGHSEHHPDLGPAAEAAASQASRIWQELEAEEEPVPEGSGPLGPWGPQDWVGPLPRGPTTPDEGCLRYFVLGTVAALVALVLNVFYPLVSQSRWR
Method in brief: (§1)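 Triplicate samples of HEK293T lysate, 495 µg each, received fragment at 200 µM or vehicle for 3 h, followed by Biotin-Ahx-Ub-VS (0.5 µM final) for 1 h. After NeutrAvidin enrichment of labelled DUBs and LysC/trypsin digestion, peptides were run by diaPASEF LC-MS/MS. The values are average log2 fragment/vehicle ratios from global-median-normalised Spectronaut label-free quantities, tested by unpaired t-test on proteins having ≥2 unique peptides.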

USP24 = USP24 (UniProt Q9UPU5)
Method in brief: as §1

USP25 = target: T2, USP25 (UniProt Q9UHP3)
T2 sequence (whole entry): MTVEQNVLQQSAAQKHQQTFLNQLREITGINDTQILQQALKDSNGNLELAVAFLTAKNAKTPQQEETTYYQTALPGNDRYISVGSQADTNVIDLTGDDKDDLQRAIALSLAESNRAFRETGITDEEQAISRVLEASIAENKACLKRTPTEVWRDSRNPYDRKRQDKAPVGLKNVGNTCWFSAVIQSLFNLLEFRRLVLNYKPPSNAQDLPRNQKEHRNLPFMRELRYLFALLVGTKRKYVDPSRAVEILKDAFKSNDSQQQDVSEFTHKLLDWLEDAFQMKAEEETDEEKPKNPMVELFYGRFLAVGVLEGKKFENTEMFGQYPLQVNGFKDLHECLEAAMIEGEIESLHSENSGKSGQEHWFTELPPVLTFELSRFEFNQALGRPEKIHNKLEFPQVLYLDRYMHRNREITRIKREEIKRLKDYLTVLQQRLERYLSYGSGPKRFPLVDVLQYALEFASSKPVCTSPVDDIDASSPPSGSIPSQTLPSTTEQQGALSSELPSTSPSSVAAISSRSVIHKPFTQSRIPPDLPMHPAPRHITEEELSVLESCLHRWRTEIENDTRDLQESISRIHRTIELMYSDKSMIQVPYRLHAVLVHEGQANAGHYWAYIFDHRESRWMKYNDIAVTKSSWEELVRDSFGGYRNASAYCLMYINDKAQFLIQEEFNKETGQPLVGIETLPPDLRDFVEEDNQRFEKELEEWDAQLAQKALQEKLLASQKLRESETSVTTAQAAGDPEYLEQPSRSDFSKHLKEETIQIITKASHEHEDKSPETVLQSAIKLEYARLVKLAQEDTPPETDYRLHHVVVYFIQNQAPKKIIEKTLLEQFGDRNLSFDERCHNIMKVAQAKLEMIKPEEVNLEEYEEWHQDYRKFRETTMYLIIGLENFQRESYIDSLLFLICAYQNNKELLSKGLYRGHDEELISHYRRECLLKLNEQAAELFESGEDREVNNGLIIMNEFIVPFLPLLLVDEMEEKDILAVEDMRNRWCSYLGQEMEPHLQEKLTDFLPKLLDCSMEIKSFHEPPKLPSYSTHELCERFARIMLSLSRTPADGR
Method in brief: as §1

USP28 = target: T3, USP28 (UniProt Q96RU2)
T3 sequence (whole entry): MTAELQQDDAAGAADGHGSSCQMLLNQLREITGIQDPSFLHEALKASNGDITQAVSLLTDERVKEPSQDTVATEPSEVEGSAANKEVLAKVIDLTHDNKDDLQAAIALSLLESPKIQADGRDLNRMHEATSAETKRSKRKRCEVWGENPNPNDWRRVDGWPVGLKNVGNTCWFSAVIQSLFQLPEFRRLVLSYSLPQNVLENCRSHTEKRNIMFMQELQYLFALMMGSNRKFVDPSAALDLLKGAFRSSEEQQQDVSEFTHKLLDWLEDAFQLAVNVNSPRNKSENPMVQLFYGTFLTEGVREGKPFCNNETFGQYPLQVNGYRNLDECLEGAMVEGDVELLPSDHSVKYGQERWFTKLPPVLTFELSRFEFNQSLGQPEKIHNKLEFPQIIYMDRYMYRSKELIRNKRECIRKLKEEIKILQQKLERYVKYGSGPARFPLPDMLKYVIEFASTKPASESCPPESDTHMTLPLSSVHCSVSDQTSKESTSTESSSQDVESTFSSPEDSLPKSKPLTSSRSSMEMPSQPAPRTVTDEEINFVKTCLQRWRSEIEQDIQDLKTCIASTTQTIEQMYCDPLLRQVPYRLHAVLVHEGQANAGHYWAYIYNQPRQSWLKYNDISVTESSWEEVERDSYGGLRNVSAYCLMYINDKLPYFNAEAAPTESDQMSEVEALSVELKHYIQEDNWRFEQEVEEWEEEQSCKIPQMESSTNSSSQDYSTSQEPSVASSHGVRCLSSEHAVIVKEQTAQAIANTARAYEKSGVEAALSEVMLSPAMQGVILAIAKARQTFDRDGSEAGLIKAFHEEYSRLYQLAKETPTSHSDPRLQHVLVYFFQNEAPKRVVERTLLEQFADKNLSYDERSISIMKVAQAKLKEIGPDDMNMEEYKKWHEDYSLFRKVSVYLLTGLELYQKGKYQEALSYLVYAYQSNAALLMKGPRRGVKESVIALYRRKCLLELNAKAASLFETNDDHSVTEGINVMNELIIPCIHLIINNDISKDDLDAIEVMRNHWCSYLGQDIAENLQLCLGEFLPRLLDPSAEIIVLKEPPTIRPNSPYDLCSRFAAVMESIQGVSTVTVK
Method in brief: as §1

Measured: log2 ratio of Biotin-Ahx-Ub-VS probe labelling

Chain of USP24 (Q9UPU5 whole entry): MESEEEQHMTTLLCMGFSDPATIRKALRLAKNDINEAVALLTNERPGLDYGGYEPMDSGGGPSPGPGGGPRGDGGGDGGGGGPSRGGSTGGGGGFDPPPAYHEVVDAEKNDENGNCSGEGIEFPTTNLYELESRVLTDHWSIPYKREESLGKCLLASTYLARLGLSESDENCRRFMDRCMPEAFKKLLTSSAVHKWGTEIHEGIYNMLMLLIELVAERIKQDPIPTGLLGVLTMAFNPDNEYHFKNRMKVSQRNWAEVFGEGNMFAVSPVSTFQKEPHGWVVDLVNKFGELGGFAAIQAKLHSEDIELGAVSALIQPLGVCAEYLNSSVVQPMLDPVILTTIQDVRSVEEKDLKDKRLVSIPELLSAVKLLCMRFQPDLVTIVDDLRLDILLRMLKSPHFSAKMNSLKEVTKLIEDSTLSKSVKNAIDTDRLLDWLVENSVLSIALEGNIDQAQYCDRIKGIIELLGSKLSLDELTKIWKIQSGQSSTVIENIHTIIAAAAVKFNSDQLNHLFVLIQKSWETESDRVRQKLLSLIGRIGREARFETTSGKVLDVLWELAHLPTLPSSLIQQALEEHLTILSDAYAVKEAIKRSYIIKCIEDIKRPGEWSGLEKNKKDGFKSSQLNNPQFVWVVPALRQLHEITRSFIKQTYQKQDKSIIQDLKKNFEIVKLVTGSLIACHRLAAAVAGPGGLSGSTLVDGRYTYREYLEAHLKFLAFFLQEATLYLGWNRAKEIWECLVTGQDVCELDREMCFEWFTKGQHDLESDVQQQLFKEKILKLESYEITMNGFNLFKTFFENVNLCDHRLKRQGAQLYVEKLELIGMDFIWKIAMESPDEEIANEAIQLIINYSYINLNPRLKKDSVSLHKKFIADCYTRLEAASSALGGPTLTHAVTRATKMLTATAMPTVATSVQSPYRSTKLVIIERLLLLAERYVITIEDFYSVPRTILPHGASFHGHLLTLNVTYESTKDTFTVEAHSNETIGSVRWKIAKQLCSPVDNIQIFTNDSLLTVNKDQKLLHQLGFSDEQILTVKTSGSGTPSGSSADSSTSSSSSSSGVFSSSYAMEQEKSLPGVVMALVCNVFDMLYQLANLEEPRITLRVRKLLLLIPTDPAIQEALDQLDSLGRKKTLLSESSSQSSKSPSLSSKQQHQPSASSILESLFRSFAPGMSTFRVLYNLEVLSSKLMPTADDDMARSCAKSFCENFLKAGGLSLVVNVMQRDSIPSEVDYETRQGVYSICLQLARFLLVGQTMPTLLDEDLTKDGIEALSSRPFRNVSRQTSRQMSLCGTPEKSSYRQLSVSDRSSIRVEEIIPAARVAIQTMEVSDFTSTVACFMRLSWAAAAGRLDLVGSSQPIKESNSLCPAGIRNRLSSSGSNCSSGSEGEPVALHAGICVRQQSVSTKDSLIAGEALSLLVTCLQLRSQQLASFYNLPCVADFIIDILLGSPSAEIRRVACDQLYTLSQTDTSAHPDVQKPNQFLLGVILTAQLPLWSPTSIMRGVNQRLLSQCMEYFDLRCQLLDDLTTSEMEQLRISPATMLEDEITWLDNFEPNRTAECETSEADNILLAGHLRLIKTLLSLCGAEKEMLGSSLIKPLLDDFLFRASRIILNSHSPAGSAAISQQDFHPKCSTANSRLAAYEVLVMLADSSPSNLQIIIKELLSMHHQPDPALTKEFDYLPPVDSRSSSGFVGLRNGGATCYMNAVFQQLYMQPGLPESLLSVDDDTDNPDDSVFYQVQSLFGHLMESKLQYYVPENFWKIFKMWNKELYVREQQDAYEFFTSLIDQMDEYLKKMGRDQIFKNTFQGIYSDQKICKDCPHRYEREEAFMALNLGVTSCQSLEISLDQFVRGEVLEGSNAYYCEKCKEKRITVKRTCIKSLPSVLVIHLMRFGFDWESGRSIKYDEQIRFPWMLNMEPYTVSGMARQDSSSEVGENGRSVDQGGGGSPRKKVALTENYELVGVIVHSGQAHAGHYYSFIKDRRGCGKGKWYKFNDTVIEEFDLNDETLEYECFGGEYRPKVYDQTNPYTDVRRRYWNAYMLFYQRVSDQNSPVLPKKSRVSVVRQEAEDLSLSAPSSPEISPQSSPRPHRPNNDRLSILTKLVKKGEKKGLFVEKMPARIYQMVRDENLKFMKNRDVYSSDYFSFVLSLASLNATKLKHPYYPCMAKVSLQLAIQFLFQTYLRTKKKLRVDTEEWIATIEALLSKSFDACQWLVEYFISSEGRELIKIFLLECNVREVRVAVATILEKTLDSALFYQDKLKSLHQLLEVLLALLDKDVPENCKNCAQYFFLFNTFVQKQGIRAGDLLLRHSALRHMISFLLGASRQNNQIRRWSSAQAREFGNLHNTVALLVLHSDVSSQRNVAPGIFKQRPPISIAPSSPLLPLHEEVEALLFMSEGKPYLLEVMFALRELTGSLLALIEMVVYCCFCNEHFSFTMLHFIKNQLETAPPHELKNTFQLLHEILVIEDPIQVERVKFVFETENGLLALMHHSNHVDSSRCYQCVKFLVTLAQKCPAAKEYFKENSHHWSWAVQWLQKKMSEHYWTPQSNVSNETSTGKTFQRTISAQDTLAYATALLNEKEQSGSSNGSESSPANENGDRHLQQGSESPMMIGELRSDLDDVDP

Cc1nc(CN2CCCN(C(=O)CCl)CC2)no1.Cl
inactive: USP19 0.0547 | USP24 0.252 | USP25 0.233 | USP28 -0.00501
